# Marburg entry inh = Marburg virus entry inhibition; Marburg virus pseudotyped entry inhibition, cell reporter; Potency, µM (doses to about 37.8 µM), inactives show at the highest dose activity change, negative = inhibition, actives largely listed as inhibitors; actives 1.8% (n = 300,000); AID 540276; calls by dose curve; tested in HEK293 cells
# VACV Venus inh = inhibitors of vaccinia virus (Venus reporter). Vaccinia virus Venus reporter expression, fluorescence. Potency, µM (top dose mostly 36.5 µM), for the others: at the top dose activity change, negative = inhibition, hits mostly inhibitors. actives 0.46% (n = 330,000); calls by dose curve; tested in A549 cells; note: nearly all actives have a fitted effect of over 30% in size
# HCV inh = HCV inhibition; Huh7.5.1 HCVcc-Cre infection, luciferase reporter, 44 h; Potency, µM (highest dose often 41.8 µM), for inactives: top-dose activity change, negative = inhibition, hits mostly inhibitors; actives 3.4% (n = 340,000); AID 651820; active = well fitted inhibition curve with a large enough effect; inconclusive = small, poorly fitted or top-dose-only effect, or another doubt; inactive = no such curve, though single readings can be large or run the other way
#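 Seed cells (1,000/well) for 4 h; treat with compound and infect with HCVcc-Cre, moi about 0.5. Incubate 44 h, then detect luciferase activity.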
# LASV entry inh = blocks Lassa virus binding to or entry into cells; actives 1.2% (n = 300,000); Lassa virus pseudotype entry inhibition, cell reporter; Potency, µM (series often up to 37.9 µM), without a hit: top-dose activity change, negative = inhibition, actives largely listed as inhibitors; calls by dose curve; tested in HEK293 cells; note: nearly all actives have a fitted effect of over 50% in size
# VACV mCherry inh = inhibitors of vaccinia virus infection (mCherry reporter signal); Vaccinia virus mCherry reporter infection, fluorescence; Potency, µM (titrated, usually from 36.5 µM), without a hit: at the top dose activity change, negative = inhibition, usual class: inhibitors; actives 0.63% (n = 310,000); AID 720579; calls by dose curve; tested in A549 cells; note: nearly all actives have a fitted effect of over 35% in size
# * marks the source's active call; other numbers are inactive results; i = inactive; ? = inconclusive; · = not tested or not shown; [ ] = dose if it differs, or a comment. An excerpt weighted towards active compounds, which were near 4.6% of everything screened. % is set by controls: 0 for no effect and ±100 for the full control effect; potency is the fitted concentration of half-maximal effect.
SMILES,Marburg entry inh,VACV Venus inh,HCV inh,LASV entry inh,VACV mCherry inh
COC(=O)C1=C(C)N(CC2CC2)C(=NCc2cccc(C(F)(F)F)c2)N[C@H]1c1ccccc1,·,-25%,?,·,i
CCc1cc(=O)oc2c(C)c(OC(C)C(=O)N3CCC[C@@H]3C(=O)O)ccc12 (some centres undefined),·,-10%,-3%,·,4%
CC[n+]1ccccc1/C=C1\Sc2ccc(C)cc2N1C,·,·,6.3µM*,·,·
COc1ccc(CCNC(=O)CSc2cn(Cc3cccc(C)c3)c3ccccc23)cc1OC,?,?,10µM*,?,?
CCc1cccc(C)c1NC(=O)COC(=O)c1c2c(nc3ccccc13)/C(=C\c1cccs1)CCC2,?,-22%,1.1µM*,-3%,-16%
CN(Cc1ccccc1)C(=O)Nc1ccc2c(c1)N(C)C(=O)c1ccccc1S2,10µM*,-7%,·,?,-17%
CCN(CC)CCOC(=O)c1ccc(N/C=C(/C#N)c2nc(-c3ccc(OC)cc3)cs2)cc1,4µM*,-5%,?,18%,i
COc1ccnc(N2CCN(c3cccc(C(F)(F)F)c3)CC2)c1C#N,-10%,-9%,19%,?,-17%
COc1ccc2c(c1)CCc1cnc(-n3ncc(C(=O)NCc4cc(C)no4)c3C3CC3)nc1-2,·,-18%,·,·,?
COC(=O)C(C(C)=O)[C@@H](NC(=O)NCc1ccccc1)c1ccccc1 (some centres undefined),25%[14.2 µM],·,·,·,·
COc1ccc(CN2CCC3(CC2)c2ccccc2[C@@H](NC(=O)c2ccsc2)[C@@H]3OC)cc1O,·,-10%,·,·,-16%
O=Nc1ccc2oc(=O)ccc2c1,13µM*,·,·,?,·
O=C(/C=C/c1ccccc1)Nc1ccc(CN2CCOCC2)cc1,·,·,2%,·,·
O=C(CCl)N1c2ccccc2Sc2ccc3ccccc3c21,·,10µM*,·,·,?
O=C(CCCN1C(=O)/C(=C/c2ccccc2Cl)SC1=S)NNC(=O)c1ccc(Cl)cc1,·,-14%,-12%,·,-7%
Cn1nc(-c2ccccc2)cc1NC(=O)c1ccccc1,-2%,-7%,2%,-1%,-8%
O=C1CCC=C1[C@@H](O)CCc1ccccc1,34%[14.2 µM],·,·,·,·
CC(C)Cn1nc(NC(=O)c2cccs2)c2cc3ccccc3nc21,·,·,8.9µM*,·,·
CCOc1ccc(NC(=O)c2oc(=O)c3ccccc3c2-c2ccc(C)cc2)cc1,·,2%,·,?,-10%
O=C1NCC(c2ccccc2)C1C(=O)N/N=C\c1ccc(-c2cccc(Cl)c2Cl)o1 (centres undefined),-19%,-23%,-23%,-23%,·
O=C(O)/C=C\C(=O)Nc1ccccc1C#Cc1ccc(Br)cc1,-1%,·,4.5µM*,-1%,·
N=c1n(Cc2ccc(Cl)cc2)c2ccccc2n1CC(O)COc1ccccc1 (centres undefined),?,?,13µM*,?,28µM*
CCOC(=O)OC[C@H]1O[C@H](c2cc(C)cc(C)c2)C=C[C@@H]1OC(=O)OCC,2%[14.2 µM],·,·,·,·
COc1ccc(NC(=S)N2CCCC(c3nc4ccc(C)cc4[nH]3)C2)c(OC)c1 (centres undefined),-9%,·,?,-10%,·
CN1CCCC(OC(=O)c2cc(Cl)cc(Cl)c2)C1 (centres undefined),10%,-9%,-24%,1%,-7%
SMILES,Marburg entry inh,VACV Venus inh,HCV inh,LASV entry inh,VACV mCherry inh
CN(C)S(=O)(=O)c1cccc(NC(=O)CSc2nc3c(cc2C#N)C(=O)CC(C)(C)C3)c1,?,?,5µM*,?,?
CC(C)n1c2ccccc2c2nc3ccccc3nc21,?,-11%,13µM*,2%,-2%
CC(C)c1cc(C(=O)Nc2cc(Br)ccc2O)no1,15%,-7%,-23%,-4%,i
Cc1c(C)n(CCCN(C)C)c2ncnc(NC3CCCCC3)c12,10µM*,?,-24%,?,-26%
CCN(C(=O)c1oc2ccc(S(=O)(=O)N3CCCCCC3)cc2c1C)c1ccccc1,·,-11%,·,?,-13%
Cc1cccc(-c2nc(C)c(CCNC(=O)C(=O)Nc3cccc(Cl)c3C)s2)c1,·,5%,·,3%[46.1 µM],-3%
C[C@]12CC[C@@H]3c4ccc(O)cc4[C@@H](O)C[C@H]3[C@@H]1CC[C@@H]2O,-4%,·,-5%[8.37 µM],-19%,·
O=c1c2ccccc2nc(SCc2nnc(-c3ccccc3Br)o2)n1Cc1ccco1,-3%,-15%,13µM*,?,-14%
COc1ccc(-n2nc(C(=O)NCC(=O)NCc3ccccc3OC)c3ccccc3c2=O)c(OC)c1,0%[46.1 µM],-1%,-18%,·,0%
O=C(Nc1nnc(C(F)(F)F)s1)c1ccc(Br)s1,?,?,?,?,10µM*
O=C(Nc1cccc(Br)c1)c1ccc(CN2CCc3ccccc3C2)cc1,·,·,2.2µM*,·,·
O=C(O)[C@@H]1CC(=O)n2c(nc3ccccc32)S1,1%,·,·,·,·
COc1cc(C2CC(=O)C3=C(C2)Nc2ncnn2C3c2cccs2)cc(OC)c1OC (centres undefined),-4%[46.1 µM],-10%,0%,-13%[46.1 µM],i
O=C(N/N=C/c1sc(N2CCOCC2)nc1-c1ccccc1)c1ccccc1Cl,9%[46.1 µM],-20%,8.9µM*,?,-5%
Cc1ccc2nc(Nc3cccc(C(F)(F)F)c3)c3nnnn3c2c1,·,-22%,·,25%[46.1 µM],-24%
NC(=O)c1c(NC(=O)c2ccc([N+](=O)[O-])o2)sc2c1CCCC2,-2%[46.1 µM],-23%,?,?,?
Cc1ccc(C(=O)N/C(=C\c2ccc(-c3ccccc3[N+](=O)[O-])o2)C(=O)NCCCN2CCOCC2)cc1,?,-13%,25µM*,?,?
COC(=O)C1=CN(c2ccc(F)cc2)C=C(C(=O)OC)C1c1ccc(O)cc1,11%[46.1 µM],-11%,11µM*,?,-14%
CCC1(C2CCN(Cc3ccoc3)CC2)NC(=O)N(CC2COc3ccccc3O2)C1=O (centres undefined),·,-7%,·,·,i
Cc1cc(C(=O)CSc2nnc(Nc3ccccc3F)s2)c(C)n1CC1CCCO1 (centres undefined),-19%,-15%,6.3µM*,-6%,i
COc1ccc(N(C)S(=O)(=O)c2cccc(C(=O)Nc3cccc(C(=O)NC4CC4)c3)c2)cc1,?,-20%,14µM*,?,35%
COc1ccc(NC(=O)c2ccccc2OCC(=O)Nc2ccc(Br)cc2)cc1,·,-22%,·,·,-18%
CC1CC(C)CN(CCOCCSc2ccc(Cl)cc2)C1 (centres undefined),7.1µM*,-27%,?,?,i
Cc1ccc2c(c1)cc(C(=O)NCc1ccc(F)cc1)n2C,?,5%,·,2µM*,6%
Cc1ccc(NC(=S)Nc2cccnc2)c(S(=O)(=O)N2CCCCC2)c1,?,-4%,11µM*,?,-2%
COC(=O)c1ccc(NC(=O)c2cc(-c3ccncc3)nc3ccccc23)cc1,·,·,10µM*,·,·
CCn1c(-c2ccccc2F)nc2cc(NC(C)=O)cc(C(=O)N(C)Cc3c(C)nc4ccccn34)c21,·,0%,·,·,-6%
